From PubChem BioAssay
Rows were chosen to be rich in hits. Some 2.8% of all compounds tested hit in one or more screens of this group.
DRD3 antagonist = qHTS of D3 Dopamine Receptor Antagonist: qHTS; D(3) dopamine receptor (Homo sapiens), P35462; D3R cells, DiscoveRx beta-arrestin luminescence, antagonist mode; active compounds read low; max response, negative = inhibition, %; actives 2.5% (n = 360,000); in the data active means max response below about -50%; inconclusive means no clear call, values can overlap the other calls
Target sequence (P35462 whole entry, looked up): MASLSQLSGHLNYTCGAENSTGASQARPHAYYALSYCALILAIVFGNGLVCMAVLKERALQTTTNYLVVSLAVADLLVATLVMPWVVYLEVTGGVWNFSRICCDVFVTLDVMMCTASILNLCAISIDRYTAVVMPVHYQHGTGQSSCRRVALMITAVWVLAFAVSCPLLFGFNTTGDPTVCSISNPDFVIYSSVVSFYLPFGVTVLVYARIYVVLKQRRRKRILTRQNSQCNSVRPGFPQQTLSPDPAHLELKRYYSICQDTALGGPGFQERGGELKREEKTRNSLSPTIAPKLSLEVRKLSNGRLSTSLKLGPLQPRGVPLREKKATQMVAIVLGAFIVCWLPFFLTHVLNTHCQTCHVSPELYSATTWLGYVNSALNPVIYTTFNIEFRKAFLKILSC
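Cells plated overnight at 1500 cells/well, then exposed to library compounds with dopamine controls for 90 minutes at 37 degrees C. DiscoveRx reagent added for 30–60 minutes at room temperature; luminescence read, quantitative HTS format.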
Integrin act MD = qHTS for Activators of Integrin-Mediated Alleviation for Muscular Dystrophy; alpha7betagal myoblasts, beta-gal FDG fluorescence, 48 h; Potency, µM (titrated, usually from 38.3 µM), usual class: activators; actives 0.064% (n = 350,000); AID 624291, 2012; further: nearly all actives have a fitted effect of over 60% in size
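Alpha7betagal+/- myoblasts (passage 13) were plated 16-24 hr, then exposed to compounds (1:260 dilution of DMSO stock) for 48 hours at 37C. After MPER lysis, β-galactosidase reporter activity was read as FDG fluorescence (ex 480/em 540) after 30 minutes.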
D3 ag = qHTS of D3 Dopamine Receptor Agonist: qHTS; D(3) dopamine receptor (Homo sapiens), P35462; D3R DiscoveRx beta-arrestin cells, luminescence, 90 min; max activation, %; actives 0.58% (n = 410,000); in the data active means max activation above about 30%
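Agonist-mode cell screen: cells plated at 1500/well and incubated overnight at 37 °C, then exposed to library compounds for 90 min at 37 °C. Detection reagent was added for 30–60 min at room temperature, and luminescence was read.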
PTHR1 agonist = qHTS for PTHR1 Agonists: Primary Screen. Parathyroid hormone/parathyroid hormone-related peptide receptor (Homo sapiens), Q03431. Potency, µM (top dose mostly 115 µM), hits mostly activators. actives 0.075% (n = 410,000). AID 743266, 2014. HEK293 GP2 PTHR1 cells, GloSensor cAMP luminescence, 1 h; further: nearly all actives have a fitted effect of over 55% in size
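HEK-293-derived GP2 cells expressing PTHR1 and a GloSensor cAMP reporter, 3,000/well, plated overnight, given luciferin plus IBMX (each 0.5 mM as added) for 1 h at 37 °C, then compound for 1 h at 37 °C. Luminescence was read after 15 min at room temperature.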
MBNL1 CUG block = qHTS Assay for Inhibitors of MBNL1-poly(CUG) RNA binding; Muscleblind-like protein 1 (Homo sapiens), Q9NR56; AID 2675, 2010; TR-FRET MBNL1-His/biotin-(CUG)12 binding, 665/545 ratio; Potency, µM (highest dose often 57.5 µM), most hits filed as inhibitors; actives 0.036% (n = 280,000); active means well fitted inhibition curve with a large enough effect in the signal ratio, with a control signal flat, not every such curve was filed as active; inconclusive means small, poorly fitted or top-dose-only effect, or effect the other way, or a change in a side signal; inactive means no such curve, though single readings can be large or run the other way; the % refers to the signal ratio
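His-tagged MBNL1 binding to biotinylated (CUG)12 RNA was measured by TR-FRET using terbium anti-His antibody (0.055 ng/ul final) and streptavidin-XL665 (5 nM final). Compounds were titrated 92 nM to 58 uM; 60 min at room temperature.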
CBFb-RUNX1 inh = qHTS Assay for Compounds Blocking the Interaction Between CBF-beta and RUNX1 for the Treatment of Acute Myeloid Leukemia; Runt-related transcription factor 1 (Homo sapiens) + Core-binding factor subunit beta …; AlphaScreen CBFb-His/RUNX1-biotin binding, biochemical; Potency, µM (doses to about 59.8 µM), actives largely listed as inhibitors; 230,000 tested, under 10 active
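Interaction loss through any mechanism counts as activity. Pre-formed complex of His-CBF-beta and biotin-RUNX1 (30 nM apiece) is incubated with compound 15 min, then with 50 ng nickel and 50 ng streptavidin beads for 90 min before AlphaScreen detection.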
Large screens that a line does not name were inactive. Unless noted, the call rests on the fitted dose curve; in most records, active means well fitted curve in the direction sought with a large enough effect; inconclusive means small, poorly fitted or top-dose-only effect, or another doubt; inactive means no such curve, though single readings can be large; an effect the other way counts as inactive or inconclusive.

CNCCOc1ccccc1-c1ccccc1	DRD3 antagonist inconclusive
COc1c(Cl)cnn(-c2ccc(C)cc2)c1=O	none (no result: MBNL1 CUG block)
O=C(/C=C/c1ccc(Cl)cc1)NC(=S)Nc1ccc(CN2CCOCC2)cc1	DRD3 antagonist -64.7, MBNL1 CUG block inconclusive
CCc1nnc2c3ccccc3nc(Nc3ccc(F)cc3C)n12	none (no result: DRD3 antagonist, Integrin act MD, MBNL1 CUG block, CBFb-RUNX1 inh)
COc1cccc(-c2cc(C(F)(F)F)n3nc(C)c(-c4ccccc4)c3n2)c1	none (no result: DRD3 antagonist, Integrin act MD, MBNL1 CUG block, CBFb-RUNX1 inh)
Cc1ccc(NS(=O)(=O)c2c(C)[nH]c(C)c2C(=O)N2CCCCC2)cc1C	DRD3 antagonist inconclusive (no result: CBFb-RUNX1 inh)
O=C(NNC(=O)c1cc2cc(Br)ccc2oc1=O)c1ccc(O)cc1	DRD3 antagonist -62.4, MBNL1 CUG block inconclusive
O=C1NC(=S)N/C1=C/c1cccc([N+](=O)[O-])c1O	DRD3 antagonist -75, MBNL1 CUG block inconclusive
O=C(NCCN1CCCCC1)Nc1cccc(C(F)(F)F)c1	DRD3 antagonist -58 (no result: CBFb-RUNX1 inh)
O=c1oc(Cl)c(Cl)c2ccccc12	DRD3 antagonist -73.7 (no result: Integrin act MD, MBNL1 CUG block)
OCCCN1CCN(CCCOc2ccccc2-c2ccccc2)CC1	DRD3 antagonist inconclusive
N#Cc1c(N2CCN(C(=O)c3ccco3)CC2)nc(-c2ccccc2)c2c1CCCC2	D3 ag 37.5
C=CCN1C[C@H](C(=O)N(CCCN(C)C)C(=O)NCC)C[C@@H]2c3cccc4[nH]cc(c34)C[C@H]21	D3 ag 67 (no result: DRD3 antagonist, Integrin act MD, PTHR1 agonist, MBNL1 CUG block, CBFb-RUNX1 inh)
CN1C(C(=O)Nc2ccc(C(=O)O)cc2)=C(O)c2ccccc2S1(=O)=O	D3 ag 60 (no result: MBNL1 CUG block, CBFb-RUNX1 inh)
O=C1C=C(Nc2ccccc2O)c2ccccc2C1=O	MBNL1 CUG block inconclusive
CCOc1ccc(Cl)cc1-c1cc(C(=O)NCc2cccc(C(F)(F)F)c2)[nH]n1	none (no result: Integrin act MD, MBNL1 CUG block, CBFb-RUNX1 inh)
Cc1cc(SCC(=O)NCC2CCCO2)nc2ccccc12 (stereo not drawn)	none (no result: CBFb-RUNX1 inh)
CC1CCN(C2=NC(=O)/C(=C/c3ccccc3F)S2)CC1	none (no result: CBFb-RUNX1 inh)
COc1ccc(CN2CCC2(C)C(=O)Nc2ccc(OC)c(OC)c2)cc1 (stereo not drawn)	none (no result: Integrin act MD, MBNL1 CUG block, CBFb-RUNX1 inh)
COc1ccc(C(=O)[C@H]2[C@H]3C(=O)N(c4ccccc4)C(=O)[C@H]3C3C=CC=NN32)cc1 (stereo partly drawn)	D3 ag 68, MBNL1 CUG block inconclusive
Cc1cc(NC(=O)C(C)SCC(=O)Nc2ccccc2C(C)(C)C)no1 (stereo not drawn)	none (no result: MBNL1 CUG block, CBFb-RUNX1 inh)
Cc1ccc(-n2ncc(Br)c(Br)c2=O)cc1	DRD3 antagonist -76
O=C(CN1CCN(c2ccccn2)CC1)N1CC(O)CO1 (stereo not drawn)	none
N#C/C(=C\c1c[nH]c2ccccc12)C(=O)NCC1CCCO1 (stereo not drawn)	Integrin act MD inconclusive, MBNL1 CUG block inconclusive
CCOC(=O)C1(C)CCCCN1C(=O)c1cccc(Cl)c1 (stereo not drawn)	none (no result: Integrin act MD, MBNL1 CUG block, CBFb-RUNX1 inh)
CC(=O)OC(C)OC(=O)C(C)c1ccc(-c2ccccc2)c(F)c1 (stereo not drawn)	none (no result: DRD3 antagonist, Integrin act MD, PTHR1 agonist, MBNL1 CUG block, CBFb-RUNX1 inh)
CC1CCc2c(sc(NC(=O)Cc3ccccc3)c2C(=O)Nc2ccc(Cl)cc2)C1 (stereo not drawn)	none (no result: DRD3 antagonist, Integrin act MD, MBNL1 CUG block, CBFb-RUNX1 inh)
Cc1[nH]c(C)c(S(=O)(=O)Nc2cccc(Cl)c2C)c1C(=O)N1CCCCC1	DRD3 antagonist -51 (no result: CBFb-RUNX1 inh)
O=C(c1ccc2c(=O)n3c(nc2c1)CCC3)N1CCN(S(=O)(=O)c2ccccc2Br)CC1	none (no result: MBNL1 CUG block, CBFb-RUNX1 inh)
CC(NC(=O)COc1ccccc1-c1ccccc1)c1ccccc1 (stereo not drawn)	none (no result: MBNL1 CUG block)
CC(C)(C)OC(=O)[C@H](Cc1ccccc1)NC(=O)c1[nH]cnc1C(=O)Nc1cccc(Cl)c1	DRD3 antagonist -54
